Active and inactive are the calls of the source.

Drawing on PubChem BioAssay, this text covers composite z-score, z-score and composite Z-score for 6 compounds.

Assay [1] has as its system Human papillomavirus type 1a protein E7 (residues 44-93). In words: HPV1a E7 fragment binders on microarrays, primary screen, biochemical, small-molecule microarray, residues 44-93, 635 nm fluorescence (AID 1108).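 Also: E7 fragment applied at 1 µg/mL in TBST for 1 h at 4 C; score combines spot fluorescence with its signal to noise ratio.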 Conditions: small-molecule microarray binding, fluorescence 635 nm; higher = more signal.
Assay [2] in a line: modulators of HCV replicon luciferase signal, primary screen, HCV replication inhibitor project, Huh7 cells, luciferase reporter (AID 1109).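 Also: huh7 hepatoma cells harbouring a luciferase neomycin HCV replicon reporter; luciferase luminescence as measure of HCV replicon replication; test concentration not given here.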 The conditions noted are these: 48 h, higher = more signal.
For assay [3], the target named is Left-right determination factor 2 (Homo sapiens) (UniProt O00292). Kind of assay: LEFTY2 binders on small-molecule microarrays, primary screen, biochemical, small-molecule microarray, 635 nm fluorescence scan (AID 1110). The conditions noted are these: LEFTY2 binding, higher = more signal.
Chain of Left-right determination factor 2 (Homo sapiens) (O00292 whole entry, looked up): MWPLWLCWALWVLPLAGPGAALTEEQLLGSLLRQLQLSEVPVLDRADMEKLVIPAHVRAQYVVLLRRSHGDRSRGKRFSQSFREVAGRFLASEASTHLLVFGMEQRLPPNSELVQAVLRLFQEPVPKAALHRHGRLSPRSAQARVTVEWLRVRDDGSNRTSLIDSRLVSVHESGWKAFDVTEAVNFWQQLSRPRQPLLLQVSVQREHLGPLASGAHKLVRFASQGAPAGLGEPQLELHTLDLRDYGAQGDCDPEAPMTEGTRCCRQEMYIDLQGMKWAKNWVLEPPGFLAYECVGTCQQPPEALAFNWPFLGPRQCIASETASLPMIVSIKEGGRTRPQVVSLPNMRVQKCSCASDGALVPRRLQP
Assay [4] deals with Calmodulin-1 (Homo sapiens) (UniProt P0DP23). Kind of assay: CALM1 binders on microarrays, EGTA buffer, profiling panel, biochemical, small-molecule microarray, Cy5-labelled CALM1 (AID 1111).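 Also: labelled calmodulin applied in Tris saline Tween buffer holding calcium plus EGTA and DTT.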 The conditions noted are these: Cy5-CALM1 binding fluorescence, higher = more signal.
Assay [5] has the same target. Kind of assay: calcium-bound CALM1 binders on microarrays, profiling panel, artefact control for SMM control-protein annotation, biochemical, small-molecule microarray, Cy5-labelled CALM1, plus calcium (AID 1112).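 Also: score merges spot fluorescence with signal to noise from triplicate slides.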 Conditions: Cy5-CALM1 binding fluorescence, higher = more signal.
A short description of assay [6]: small-molecule microarray binders of probe aWnt5a, primary screen, biochemical, biotinylated probe, 635/667 nm fluorescence (AID 1113).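 Also: score merges 667 nm fluorescence intensity with signal-to-noise per printed feature.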 Conditions: higher = more signal.
Assay [7] can be described thus: small-molecule microarray binders of probe aShh, primary screen, biochemical, biotinylated probe, 635/667 nm fluorescence (AID 1114).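 Also: probe is biotin-labelled aShh protein from a stem cell growth factor screen; measures binding of labelled protein to compounds printed on the slide; score merges feature fluorescence at 667 nm with signal-to-noise.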 The conditions noted are these: higher = more signal.
Assay [8] is described as follows: small-molecule microarray binders of probe aNog, primary screen, biochemical, biotinylated probe, 635/667 nm fluorescence (AID 1115).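 Also: probe is biotinylated aNog protein used at 0.15 µg/mL for 1 h at 4 C; z-score combines 667 nm fluorescence of each spot with its signal to noise.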 The conditions noted are these: higher = more signal.
Assay [9] deals with Torsin-1A-interacting protein 1 (Homo sapiens) (UniProt Q5JTV8). Kind of assay: LAP1 binders from COS7 cell lysate, primary screen, small-molecule microarray, 635/667 nm fluorescence (AID 1116). The conditions noted are these: COS7-hLAP1 lysate binding, 635 nm fluorescence, higher = more signal.
Chain of Torsin-1A-interacting protein 1 (Homo sapiens) (Q5JTV8 whole entry, looked up): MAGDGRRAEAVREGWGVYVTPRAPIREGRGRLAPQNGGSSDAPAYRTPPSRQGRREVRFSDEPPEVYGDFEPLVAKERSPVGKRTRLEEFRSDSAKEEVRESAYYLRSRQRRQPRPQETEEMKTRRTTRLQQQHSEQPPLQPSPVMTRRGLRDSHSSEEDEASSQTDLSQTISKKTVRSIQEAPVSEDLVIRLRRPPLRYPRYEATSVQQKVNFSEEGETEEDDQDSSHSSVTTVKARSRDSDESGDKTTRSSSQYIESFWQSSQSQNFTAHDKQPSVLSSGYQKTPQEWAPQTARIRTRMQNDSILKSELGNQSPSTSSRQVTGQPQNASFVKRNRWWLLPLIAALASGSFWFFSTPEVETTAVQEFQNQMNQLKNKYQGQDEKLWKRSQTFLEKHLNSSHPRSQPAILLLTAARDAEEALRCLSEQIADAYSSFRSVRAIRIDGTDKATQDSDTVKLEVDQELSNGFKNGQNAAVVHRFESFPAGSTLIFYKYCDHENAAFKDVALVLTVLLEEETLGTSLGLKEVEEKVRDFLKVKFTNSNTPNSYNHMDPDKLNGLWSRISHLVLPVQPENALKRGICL
In assay [10] the target is Alpha-bungarotoxin (Bungarus multicinctus) (UniProt P60615). Kind of assay: alpha-bungarotoxin binders on microarray, profiling panel, artefact control for SMM control protein annotation, biochemical, small-molecule microarray, Alexa647 label, 635/667 nm fluorescence (AID 1117). The conditions noted are these: alpha-BTX-A647 binding fluorescence, higher = more signal.
Chain of Alpha-bungarotoxin (Bungarus multicinctus) (P60615 whole entry, looked up): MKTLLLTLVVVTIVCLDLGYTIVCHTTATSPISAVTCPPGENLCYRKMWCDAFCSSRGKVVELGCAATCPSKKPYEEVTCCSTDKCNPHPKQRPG
Assay [11] concerns the target Albumin (Bos taurus) (UniProt P02769). In words: bovine serum albumin binders on microarray, profiling panel, artefact control for SMM control protein annotation, biochemical, small-molecule microarray, Alexa647 label, 635/667 nm fluorescence (AID 1118).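 Also: score merges 667 nm emission intensity and signal-to-noise per printed compound spot.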 Conditions: BSA-A647 binding, fluorescence 635 nm, higher = more signal.
A short description of assay [12]: small-molecule microarray binders of probe aXIP, primary screen, biochemical, NeuroSMM set, 635/667 nm fluorescence (AID 1119).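 Also: probe is the protein aXip251-270 applied at 1 µg/mL to compound-printed slides; binding of probe to printed compounds measured as 667 nm fluorescence plus signal to noise.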 The conditions noted are these: higher = more signal, called active from +8 up or from −8 down.
A short description of assay [13]: small-molecule binders of probe aNOTCH3, primary screen, biochemical, small-molecule microarray, 635/667 nm fluorescence (AID 1120).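 Also: probe is a biotin-tagged antibody raised against NOTCH3 rather than NOTCH3 protein; score merges spot fluorescence near 667 nm with spot signal to noise.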 The conditions noted are these: higher = more signal.
Assay [14] can be described thus: small-molecule binders of probe aNOTCH2, primary screen, biochemical, small-molecule microarray, 635/667 nm fluorescence (AID 1121).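 Also: score merges feature fluorescence read at 667 nm with its signal to noise.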 The conditions noted are these: higher = more signal.
Assay [15] addresses Carbonic anhydrase 2 (Homo sapiens) (UniProt P00918). In words: CAII small-molecule binders, profiling panel, biochemical, small-molecule microarray, Alexa647-labelled CAII (AID 1122). The conditions noted are these: CAII-A647 binding fluorescence, higher = more signal.
The nature of assay [16]: COS7 lysate on small-molecule microarray, probe aHis, 635 nm (AID 1123).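 Also: z-score combines 667nm fluorescence intensity with signal-to-noise per printed compound spot.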 Conditions: COS7 cell lysate, fluorescence, higher = more signal.
A short description of assay [17]: compound binding in COS7 lysate, probe aLAP1, primary screen, cell lysate, small-molecule microarray (AID 1124).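 Also: lysate comes from COS7 cells expressing LAP1 and is applied at 0.3 µg/mL; score merges spot fluorescence near 667 nm with signal-to-noise over triplicate slides.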 The conditions noted are these: probe aLAP1, fluorescence, higher = more signal.
Assay [18] deals with Sam68 (KHDRBS1). Kind of assay: Sam68 small-molecule binders, primary screen, biochemical, small-molecule microarray, 635 nm fluorescence (AID 1125).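 Also: score merges 667 nm channel intensity with signal to noise over triplicate slides.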 The conditions noted are these: small-molecule microarray binding, higher = more signal.
The subject of assay [19] is Chordin-like protein 2 (CHRDL2). In words: CHRDL2 small-molecule binders, primary screen, biochemical, small-molecule microarray, 635 nm fluorescence (AID 1126).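 Also: printed compound slides probed with Chrdl2 protein at 4 µg/mL for 1 h at 4 C; score merges 667 nm emission intensity with signal to noise over three replicate slides.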 Conditions: small-molecule microarray binding, fluorescence 635 nm; higher = more signal.
Assay [20] concerns the target Concanavalin-A (Canavalia ensiformis) (UniProt P02866). In words: ConA small-molecule binders, primary screen, artefact control for SMM control protein annotation, biochemical, small-molecule microarray, Alexa647 label, 635 nm (AID 1127).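 Also: z combines 667 nm emission intensity with signal-to-noise across three replicate slides.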 Conditions: ConA-A647 binding fluorescence, higher = more signal.

Chain of Albumin (Bos taurus) (P02769 whole entry, looked up): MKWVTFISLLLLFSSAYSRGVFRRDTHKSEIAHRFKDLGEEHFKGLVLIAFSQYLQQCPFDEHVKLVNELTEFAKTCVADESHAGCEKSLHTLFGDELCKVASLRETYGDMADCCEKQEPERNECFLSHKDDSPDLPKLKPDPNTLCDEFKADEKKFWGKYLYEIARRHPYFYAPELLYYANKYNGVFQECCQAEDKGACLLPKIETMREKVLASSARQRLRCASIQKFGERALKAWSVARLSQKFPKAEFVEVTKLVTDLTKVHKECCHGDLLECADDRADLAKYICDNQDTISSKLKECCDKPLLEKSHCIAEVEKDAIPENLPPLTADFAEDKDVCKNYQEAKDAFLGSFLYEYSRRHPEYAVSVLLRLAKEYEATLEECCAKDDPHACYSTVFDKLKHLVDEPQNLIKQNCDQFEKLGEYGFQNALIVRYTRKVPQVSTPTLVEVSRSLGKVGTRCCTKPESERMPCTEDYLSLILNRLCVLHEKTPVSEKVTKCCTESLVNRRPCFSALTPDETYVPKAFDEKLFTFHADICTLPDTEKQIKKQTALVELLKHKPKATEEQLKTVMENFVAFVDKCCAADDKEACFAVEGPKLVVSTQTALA
Chain of Concanavalin-A (Canavalia ensiformis) (P02866 whole entry, looked up): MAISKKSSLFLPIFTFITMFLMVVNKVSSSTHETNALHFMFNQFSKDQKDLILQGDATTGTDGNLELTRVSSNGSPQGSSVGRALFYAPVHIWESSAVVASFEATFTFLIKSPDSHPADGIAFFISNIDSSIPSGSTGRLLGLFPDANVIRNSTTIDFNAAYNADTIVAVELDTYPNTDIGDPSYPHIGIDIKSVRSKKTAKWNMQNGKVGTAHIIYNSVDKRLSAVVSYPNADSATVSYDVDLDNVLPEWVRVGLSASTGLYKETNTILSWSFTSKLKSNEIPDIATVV

`CO[C@H]1O[C@H](CO)[C@@H](OC(=O)Nc2cccc(F)c2)[C@H](OC(=O)Nc2ccccc2-c2ccccc2)[C@@H]1OC(=O)Nc1ccccc1-c1ccccc1`: the composite z-score in assay [1] is 1.16; in [3], 0.343; in assay [4], 1.95; in [5], 0.283; in assay [6], 0.0825; in [7], 0.0684. Moreover, the composite z-score in [8] is -0.268; in assay [9], 1.47; in assay [10], 1.96; in [11] it was 0.914; in assay [13] it was 0.0479; in assay [14] it was -0.0041. Also, the composite z-score was 0.385 in assay [15]; 2.56 in assay [16]; 1 in assay [17]; 1.3 in [18]; -0.262 in assay [19]; 1.23 in assay [20]. The z-score in assay [2] was -3.61. Moreover, the composite Z-score in assay [12] is -0.116 (inactive).
Take `Cc1ccc(S[C@]2(C(=O)NCC(C)C)CC(=O)N(Cc3ccccc3)[C@@H]2c2ccc(CO)cc2)cc1`: the composite z-score in assay [1] is 0.725; in assay [3], -1.83; in assay [4], -0.624; in assay [5], -0.249; in assay [6], -0.141; in assay [7], -0.0904. The composite z-score in assay [8] was 0.596; in assay [9], 0.769; in assay [10] it was 0.147; in assay [11] it was 0.397; in [13] it was -0.406; in assay [14], 0.0196. For the same compound, the composite z-score in assay [15] was 0.748; in assay [16], 1.78; in assay [17] it was 0.984; in [18], -0.0273; in assay [19], -2.02; in [20] it was -1.1. Besides, the z-score in [2] was -1.99. Also, the composite Z-score in assay [12] is 0.941 (inactive).
As for `COCCOC(=O)N1C(=O)[C@@]2(c3cc(C#Cc4ccc(OC)cc4)ccc31)[C@H](C(N)=O)[C@H]1C(=O)O[C@H](c3ccccc3)[C@H](c3ccccc3)N1[C@@H]2c1ccc(O)cc1`, the composite z-score is -0.426 in [1]; -1.58 in assay [3]; -0.844 in assay [4]; 0.247 in assay [5]; 0.0243 in [6]; -0.487 in assay [7]. The composite z-score in assay [8] is 0.909; in assay [9], 0.127; in assay [10] it was -1.05; in assay [11], -1.62; in assay [13], 0.319; in assay [14], -0.0125. For the same compound, the composite z-score in assay [15] was 0.0424; in assay [16], -0.304; in [17], 0.0413; in assay [18], -0.986; in [19], -1.71; in assay [20] it was -1.67. This compound also showed a z-score in assay [2] of -1.01. In addition, the composite Z-score in [12] was 0.0064 (inactive).
Take `CCCNC(=O)[C@@]1(C)c2ccccc2C(=O)N(Cc2cc(C(F)(F)F)cc(C(F)(F)F)c2)[C@H]1c1ccc(CO)cc1`: the composite z-score in assay [1] was 1.23; in [3], -0.657; in assay [4], 0.0189; in assay [5], 0.168; in [6], 0.0377; in assay [7], -0.297. The composite z-score in [8] was -0.158; in [9] it was 1.61; in [10], 0.919; in [11] it was -0.549; in [13], -0.198; in assay [14], -0.114. For the same compound, the composite z-score was 0.671 in assay [15]; 1.68 in assay [16]; 0.458 in assay [17]; 0.356 in assay [18]; -1.08 in assay [19]; -0.082 in assay [20]. In addition, in assay [2], the z-score is -1.16. Further, the composite Z-score in assay [12] was 0.147 (inactive).
For the compound `CC(C)(C)OC(=O)CC[C@@]1(C(=O)N2CCOCC2)N=C(c2ccc(OCCCO)cc2)O[C@@H]1c1ccccc1N=[N+]=[N-]`, the composite z-score is 1.48 in assay [1]; 0.395 in [3]; 1.56 in assay [4]; 0.642 in [5]; 0.115 in [6]; 0.558 in assay [7]. Further, the composite z-score was 0.45 in [8]; 1.6 in [9]; 2.41 in assay [10]; 0.899 in [11]; 0.336 in assay [13]; -0.0463 in assay [14]. In addition, the composite z-score in assay [15] is 0.74; in assay [16], 3.35; in [17], 1.51; in assay [18] it was 1.3; in [19], -0.16; in assay [20], 1.14. Also, the z-score in assay [2] was determined as 0.623. Besides, the composite Z-score in [12] was 0.817 (inactive).
For `O=c1cccc(-c2cccc3ccccc23)o1`, the composite z-score in assay [1] was -0.285; in assay [3], -0.905; in [4] it was 0.088; in assay [5] it was 0.33; in [6] it was -0.0751; in [7], -0.138. The composite z-score in assay [8] is 1.25; in assay [9] it was 0.78; in assay [10], 0.541; in assay [11] it was 0.702; in assay [13], -0.0377; in assay [14] it was 0.0135. The composite z-score in assay [15] is 0.475; in assay [16], 0.458; in assay [17] it was 0.871; in assay [18], 0.11; in assay [19], -0.671; in [20] it was -0.511. The compound further gave a z-score in assay [2] of -0.497. Moreover, the composite Z-score in assay [12] was 0.276 (inactive).
